This is one part of a sample in which hits are shown more often than they occur.
IDE exosite FP = displaces the probe from the exo-site of human IDE. P14735. purified IDE, FL-6b probe fluorescence polarization; stronger effect = lower value. z-score at 20 µM. hit rate 6.3% among 17,000. AID 1259349;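 active = z-score of -3 or lower, meaning strong loss of probe binding signal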;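 also: His-tagged human IDE residues 42-1019 made in E. coli with 30 nM FL-6b probe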
The depositor's hits bear a star.

SMILES | IDE exosite FP
C/C=C/c1ccc([C@H]2[C@@H](CO)N(CC3CC3)[C@@H]2CN(C(C)=O)C(C)C)cc1 | 0.634
C[C@@H](NC(=O)C[C@@H]1CC[C@@H]2[C@H](COC[C@H](O)CN2C(=O)Nc2cccc(Cl)c2)O1)c1ccccc1 | 0.131
O=C1CN(S(=O)(=O)c2ccccc2)C[C@H]2[C@@H](c3ccc(Br)cc3)[C@H](CO)N12 | 0.389
N#C[C@@H]1[C@@H](c2ccc(/C=C/c3ccccc3)cc2)[C@@H](CO)N1C(=O)C1CCC1 | 2
O=C(Nc1ccccc1F)N1CC(=O)N2[C@H](CO)[C@@H](c3ccc(-c4ccccc4)cc3)[C@H]2C1 | -1.41
OC[C@@H]1[C@H](c2ccc(-c3ccc(F)cc3)cc2)[C@@H]2CN(Cc3ccncc3)CCCCN12 | 4.39
COc1cccc(C(=O)Nc2ccc3c(c2)C(=O)N(C)[C@@H]2CC[C@H](CC(=O)N[C@@H](C)c4ccccc4)O[C@H]2CO3)c1 | 0.238
CO[C@@H]1CN(C)C(=O)c2cc(NC(=O)c3cc(C)on3)ccc2OC[C@@H](C)N(C(=O)C2CCC2)C[C@H]1C | -1
CCC(=O)N1CC2(C1)[C@@H](c1ccc(-c3cccc(C)c3)cc1)[C@@H](CO)N2S(C)(=O)=O | -3.27*
COc1cccc(-c2ccc([C@H]3[C@H]4CN(C(=O)NC(C)C)CCCCN4[C@H]3CO)cc2)c1 | -10.3*
Cc1ccccc1-c1ccc([C@@H]2[C@H](CO)N3CCCCN(S(=O)(=O)Cc4ccccc4)C[C@@H]23)cc1 | -4.71*
O=S(=O)(c1ccccc1F)N1CCCCN2[C@@H](CO)[C@@H](c3ccc(-c4ccccc4)cc3)[C@@H]2C1 | 0.0138
CCCC(=O)Nc1ccc2c(c1)C(=O)N(C)C[C@H](OC)[C@H](C)CN(C(=O)c1ccccn1)[C@@H](C)CO2 | 2.22
Cc1noc(C)c1C(=O)N(C)C[C@@H]1OCc2ccccc2-c2ccccc2C(=O)N([C@H](C)CO)C[C@H]1C | -0.0373
CCCC#Cc1ccc([C@H]2[C@@H](CO)N3CCCCN(C(=O)NC4CCCC4)C[C@@H]23)cc1 | -1.04
N#C[C@H]1N[C@H](CO)[C@H]1c1ccc(C#Cc2ccccc2F)cc1 | -0.0746
COc1ccc2c3c([nH]c2c1)[C@@H](CO)N(Cc1nccs1)CC31CN(Cc2ccncc2)C1 | -3.16*
CCN1CC(=O)N2[C@H](C1)[C@H](c1ccc(-c3ccccc3F)cc1)[C@@H]2CO | -0.567
COCC(=O)N1CCCCN2[C@H](C1)[C@@H](c1ccc(C#Cc3ccccc3)cc1)[C@@H]2CO | -5.91*
OC[C@@H]1[C@H](c2ccc(-c3cccc(F)c3)cc2)[C@H]2CN(Cc3cncnc3)CCCCN12 | -0.54
COc1ccccc1-c1ccc([C@H]2[C@H](CO)N3CCCCN(C(=O)c4ccncc4)C[C@@H]23)cc1 | -2.51
CN1C(=O)c2cc(NS(=O)(=O)c3ccccc3Cl)ccc2OC[C@H]2O[C@@H](CC(=O)Nc3cc(F)ccc3F)CC[C@@H]21 | -0.769
CCS(=O)(=O)Nc1ccc2c(c1)C(=O)N(C)[C@@H]1CC[C@@H](CC(=O)NCc3ccccc3F)O[C@@H]1CO2 | -0.828
O=C(Nc1cc(F)ccc1F)N1CC(=O)N2[C@H](CO)[C@@H](c3ccc(-c4ccc(F)cc4)cc3)[C@@H]2C1 | 0.103
CN(C)CC(=O)N1[C@H](C#N)[C@@H](c2ccc(-c3ccccc3F)cc2)[C@@H]1CO | -2.65
SMILES | IDE exosite FP
COc1ccc(-c2ccc([C@@H]3[C@H]4CN(C(=O)C5CCOCC5)CC(=O)N4[C@H]3CO)cc2)cc1 | -1.54
N#C[C@H]1[C@@H](c2ccccc2C2=CCCCC2)[C@@H](CO)N1C(=O)c1cccc(F)c1 | 2.89
CN(C)CC(=O)N1CC(=O)N2[C@H](CO)[C@@H](c3ccc(-c4ccc(C(=O)N(C)C)cc4)cc3)[C@H]2C1 | 0.0453
CN(C[C@H]1[C@@H](c2ccccc2)[C@H](CO)N1Cc1ccccn1)S(C)(=O)=O | 0.379
C/C=C/c1ccc([C@H]2[C@@H](CO)N(c3nc(-c4ccccc4)cs3)[C@H]2C#N)cc1 | 0.983
COc1ccc(S(=O)(=O)Nc2ccc3c(c2)OC[C@H](C)NC[C@H](C)[C@@H](OC)CN(C)C3=O)cc1 | 0.742
OC[C@@H]1[C@@H](c2ccc(/C=C/c3ccccc3)cc2)[C@@H]2CN(Cc3cncnc3)CCCCN12 | -7.89*
Cc1cccc(-c2ccc([C@@H]3[C@@H](CO)N4CCCCN(C(=O)NC(C)C)C[C@H]34)cc2)c1 | -7.25*
Cc1cccc(-c2ccc([C@@H]3[C@@H](CO)N4CCCCN(Cc5ccncc5)C[C@H]34)cc2)c1 | -5.02*
Fc1ccccc1-c1ccc(C2[C@@H]3CN(Cc4ccccc4)C[C@H]2N3)cc1 (some centres not stated) | 2.34
Cc1cccc(-c2ccc([C@H]3[C@@H](CO)N4CCCCN(Cc5cccnc5)C[C@@H]34)cc2)c1 | -1.8
Cc1cccc(-c2ccc(C3[C@@H]4CN(C(=O)Nc5ccc(F)cc5)C[C@H]3N4)cc2)c1 (some centres not stated) | -0.362
COC(=O)c1ccc(CN2CC(=O)N3[C@H](CO)[C@H](c4ccc(-c5cccnc5)cc4)[C@H]3C2)cc1 | -1.06
Fc1cccc(-c2ccc(C3[C@@H]4CN(Cc5cccnc5)C[C@H]3N4)cc2)c1 (some centres not stated) | 1.37
CC(C)NC[C@@H]1[C@H](c2ccc(C3=CCCCC3)cc2)[C@H](CO)N1C(=O)NC(C)C | 2.72
C/C=C/c1ccc([C@H]2[C@@H](CNC(=O)c3ccncc3)N(C(C)=O)[C@H]2CO)cc1 | 1.19
CC(=O)N1CCCCN2[C@@H](CO)[C@H](c3ccc(-c4cccc(C)c4)cc3)[C@@H]2C1 | -3.2*
O=C(C1CCCCC1)N1CC(=O)N2[C@H](CO)[C@H](c3ccc(C#CCc4ccccc4)cc3)[C@@H]2C1 | -0.558
Cc1cccc(-c2ccc([C@@H]3[C@H](CO)N4CCCCN(Cc5cncnc5)C[C@@H]34)cc2)c1 | -7.52*
O=C(Cc1ccccc1)N1CC(=O)N2[C@H](CO)[C@H](c3ccc(C#Cc4ccccc4)cc3)[C@@H]2C1 | -7.01*
O=C(C1CC1)N1CCCCN2[C@@H](CO)[C@@H](c3ccc(-c4cccc(F)c4)cc3)[C@@H]2C1 | -0.181
C[C@H]1CC=CC[C@H](c2ccccc2)NC(=O)[C@H](C)N(C)C(=O)c2ccccc2O1 (mixture of isomers) | 1.45
COc1ccc(C[C@H]2CCn3cc(nn3)COCCCNC2=O)cc1 | 0.763
COc1ccccc1C#Cc1ccc([C@H]2[C@@H](CO)N(C(=O)C3CCCCC3)[C@H]2C#N)cc1 | -5.06*
COCC(=O)N1C[C@@H]2[C@H](c3ccccc31)[C@@H](CO)N2C(=O)c1ccccc1F | 2.45
SMILES | IDE exosite FP
CS(=O)(=O)N1CC(=O)N2[C@H](C1)[C@@H](c1ccc(C#Cc3cccc(F)c3)cc1)[C@@H]2CO | 0.906
CC(C)NC(=O)N1CCCCN2[C@@H](CO)[C@H](c3ccc(Br)cc3)[C@@H]2C1 | 2.74
COc1ccc(NC(=O)N2CC(=O)N3[C@H](CO)[C@H](c4ccc(-c5ccccc5)cc4)[C@@H]3C2)cc1 | 2.76
Cc1cccc(-c2ccc([C@@H]3[C@@H](CO)N4CCCCN(S(=O)(=O)c5cccc(C)c5)C[C@@H]34)cc2)c1 | -9.77*
O=C(NC[C@H]1N[C@@H](CO)[C@H]1c1ccc(-c2ccccc2)cc1)c1ccccc1F | 1.14
C[C@@H](O)C#Cc1ccc([C@H]2[C@@H](CO)N3CCCCN(S(=O)(=O)Cc4ccccc4)C[C@@H]23)cc1 | 4
CS(=O)(=O)N1[C@@H](C#N)[C@H](c2ccc(C#CC3CCCC3)cc2)[C@@H]1CO | 0.41
C/C=C/c1ccc([C@H]2[C@@H](CNCC)N(c3nc(C)c(C)s3)[C@H]2CO)cc1 | -0.615
CCC(=O)NC[C@@H]1[C@H](c2ccccc2)[C@H](CO)N1C(=O)C1CC1 | 1.87
